Source: PubChem BioAssay
A selection: hits, their analogues and other compounds. The true share with any hit is near 0.52%.
Sa growth inh: S. aureus growth inhibition | S. aureus RN4220 growth, OD600, 20 h, 42 °C; hits give low values | relative growth, % (test concentration not listed) | actives 0.53% (n = 170,000) | AID 720641;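 active = relative growth at most 50% at the other temperature and 20+ points below 30 °C, or under 10% at both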
S aureus helic: S. aureus DNA helicase inhibition. purified S. aureus helicase, fluorescence unwinding assay. inhibition, % (no concentration beside the values). AID 485395. actives 0.05% (n = 120,000); in the data active = inhibition above about 25%, passing the limit was not always enough;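 also: 0% = mean of negative control wells and 100% = mean of positive control wells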
Active calls of the source: *; / = no result shown.

SMILES | Sa growth inh | S aureus helic
CSCc1c(C(=O)Nc2ccc(NC(C)=O)cc2)oc2ccccc12 | 98 | -6
N#CC(C(=O)c1ccc(-c2nc3ccccc3s2)s1)c1nc2ccccc2s1 (centres undefined) | 68 | -33
O=C(Cc1ccc(F)cc1)N1CCC(c2nc3c(nnn3Cc3ccc(Cl)cc3)c(=O)[nH]2)CC1 | 6.4* | /
Cc1c(CN(C)C)c2c(n1Cc1ccccc1)C(=O)c1ccc(Br)cc1-2 | 93 | 14
Nc1ccc2c3c(cccc13)C(=O)N(c1ccccc1)C2=O | 95 | -127
O=C(O)c1ccccc1C(=O)NCc1ccc(-c2cccs2)s1 | 160 | /
CC(Oc1ccc(Cl)cc1Cl)C(=O)Nc1ccc(Cl)cn1 (centres undefined) | 82 | 0
O=C(NCc1ccncc1)c1cccc(Oc2ccccc2)c1 | 105 | 0
COC(=O)c1n[nH]n(-c2cc(Cl)cc(Cl)c2)c1=O | 90 | /
Nc1nc2ccccc2n1Cc1ccccc1F | 102 | -13
CC(C)(CO)C(O)C(=O)NN (centres undefined) | 99 | -1
Cc1nnc(SCC(=O)N(CC(C)C)C2CCS(=O)(=O)C2)s1 (centres undefined) | 91 | 26*
CS(=O)(=O)c1nc(Oc2cccc(C(F)(F)F)c2)cc(Oc2cccc(C(F)(F)F)c2)n1 | 32* | 8
CCOCc1cc(C)[nH]n1 | 100 | 14
CC(=O)Nc1sc2c(c1C#N)CCC2 | 120 | 3
CC(NC(=O)Cc1ccccc1)C(c1ccccc1)N1CCOCC1 (centres undefined) | 100 | 5
O=C(O)CCC(=O)OC[C@@H](NC(=O)C(Cl)Cl)[C@H](O)c1ccc([N+](=O)[O-])cc1 | 83 | /
CC(C)CN(CC(C)C)S(=O)(=O)c1ccc(C(=O)Nc2nnc(-c3ccccn3)o2)cc1 | 83 | 4
CO[C@H]1C=CO[C@@]2(C)Oc3c(C)c(O)c4c(O)c(c5c(c4c3C2=O)NC2(CCN(CC(C)C)CC2)N=5)=NC(=O)C(C)=CC=C[C@H](C)[C@H](O)[C@@H](C)[C@@H](O)[C@@H](C)[C@H](OC(C)=O)[C@@H]1C | 0.6* | /
CCn1cc(C(=O)O)c(=O)c2cc(F)c(F)cc21 | 85 | 8
COc1ccc(-c2nnc(NC(=O)C3CC3)o2)cc1 | 78 | 1
O=C(NCc1cccnc1)c1cn(C2CC2)c2cc(N3CCN(C(=O)c4cccc(Cl)c4)CC3)c(F)cc2c1=O | 4.6* | 5
O=C(O)[C@H]1/C(=C/CO)O[C@@H]2CC(=O)N21 | 15* | /
Cc1ccc(C(=O)CC(c2ccccc2)C(C#N)C#N)cc1 (centres undefined) | 48* | -9
CC(=O)Nc1ccc(Nc2cc(Cl)c(S(=O)(=O)C(F)(F)F)cc2S(=O)(=O)C(F)(F)F)cc1 | 101 | -10
SMILES | Sa growth inh | S aureus helic
NC1CCN(c2c(F)cc3c(=O)c(C(=O)O)cn(C4CC4)c3c2Cl)C1 (centres undefined) | -0.9* | /
Cc1ccc2oc(-c3ccccc3)cc(=NCCN(C)C)c2c1 | 112 | 37
O=C(OCC(=O)N1CCOCC1)c1ccc(-c2ccccc2)cc1 | 104 | 9
N#C/C(=C\c1ccccc1)c1cccc(Cl)c1 | 44* | /
COc1ccc(N2C(=O)CCC(C(=O)NCc3ccc(F)cc3)C2c2ccc(F)cc2)cc1 (centres undefined) | 93 | 10
O=c1oc2cc(Cl)c(O)c(Cl)c2s1 | 60 | 30
CC(NC(=O)c1cc(=O)c2ccccc2o1)C(c1ccccc1)N1CCOCC1 (centres undefined) | 82 | 35*
Cc1c2oc3c(C)ccc(C(=O)N[C@@H]4C(=O)N[C@H](C(C)C)C(=O)N5CCC[C@H]5C(=O)N(C)CC(=O)N(C)[C@@H](C(C)C)C(=O)O[C@@H]4C)c3nc-2c(C(=O)N[C@@H]2C(=O)N[C@H](C(C)C)C(=O)N3CCC[C@H]3C(=O)N(C)CC(=O)N(C)[C@@H](C(C)C)C(=O)O[C@@H]2C)c(N)c1=O | -0.6* | /
Cc1ccc(S(=O)(=O)NC(=O)Oc2cccc3cccnc23)cc1 | 0.2* | 8
O=S(=O)(c1ccccc1)c1nc(-c2cccs2)oc1N1CCCCC1 | 106 | /
CN(C)c1ccc(/C=C2\SC(=O)NC2=O)cc1 | / | -22
COc1ccc(OCc2nnc(SC(C)c3nc4ccccc4c(=O)[nH]3)n2C)cc1 (centres undefined) | 75 | -8
COC1=CC(=O)c2ccccc2C1=O | 1.0* | 29
c1ccc(-n2nnnc2SSc2nnnn2-c2ccccc2)cc1 | 89 | -2
Fc1ccc(-c2csc(-c3cccs3)n2)cc1 | 45* | /
COc1ccc(C2OC(=O)CC2C(=O)NC2CCCC2)cc1OC (centres undefined) | 85 | -2
CC(N)c1ccc(-c2ccccc2)cc1 (centres undefined) | 96 | -11
Cc1cccc(OCc2nnc(SCC(=O)C34CC5CC(CC(C5)C3)C4)o2)c1 | 86 | 1
Cc1cc(C(=O)NCC2CCCO2)c2c(C)nn(-c3ccccc3Cl)c2n1 (centres undefined) | 106 | -16
CCCCSc1nc2c(c(C(F)(F)F)c1C#N)CCC2 | 109 | 9
O[N+]1=CC=CCC1=S.On1ccccc1=S.[Zn] | -0.3* | /
O=C(Oc1ccccc1)C1C2CCCCC21 (centres undefined) | 123 | 19
O=C1NC(=O)c2ccc3c4c(ccc1c24)C(=O)N(c1ccccc1)C3=O | 5.5* | 24
CCCCC/C=C/CCC(=O)N[C@H]1[C@H](Oc2c3cc4cc2Oc2ccc(cc2Cl)[C@@H](O[C@@H]2O[C@H](CO)[C@@H](O)[C@H](O)[C@H]2NC(C)=O)[C@@H]2NC(=O)[C@H](NC(=O)[C@@H]4NC(=O)[C@H]4NC(=O)C(Cc5ccc(c(Cl)c5)O3)NC(=O)[C@H](N)c3ccc(O)c(c3)Oc3cc(O)cc4c3)c3ccc(O)c(c3)-c3c(OC4O[C@H](CO)[C@@H](O)[C@H](O)[C@@H]4O)cc(O)cc3[C@@H](C(=O)O)NC2=O)O[C@H](CO)[C@@H](O)[C@@H]1O (some centres undefined) | -0.1* | /
O=C(NCC(c1ccc2c(c1)OCO2)N1CCN(c2ccccc2)CC1)c1ccc(F)c(F)c1 (centres undefined) | 127 | /
SMILES | Sa growth inh | S aureus helic
CCOC(=O)N=c1oc2cc(Cl)c(Cl)cc2o1 | 57 | 12
CCOC(=O)CCC(=O)O[C@H]1[C@H](O[C@@H]2[C@@H](C)[C@H](O[C@H]3C[C@@](C)(OC)[C@@H](O)[C@H](C)O3)[C@@H](C)C(=O)O[C@H](CC)[C@@](C)(O)[C@H](O)[C@@H](C)C(=O)[C@H](C)C[C@@]2(C)O)O[C@H](C)C[C@@H]1N(C)C | -0.8* | /
CCC(=O)Nc1nnc(-c2ccco2)o1 | 90 | 3
CCN(CC(=O)NCc1ccc(F)cc1)C(=O)c1cc(=O)[nH]c2ccccc12 | 114 | -5
O=C(COc1ccc2c3c(c(=O)oc2c1)CCC3)c1ccc(N2CCCC2)cc1 | 125 | 25
N#C/C(=C/c1ccc(-c2cc(C(=O)O)ccc2Cl)o1)C(=O)NCCc1c[nH]c2ccccc12 | 9.7* | 20
Cc1cccc(Cc2c(C)nc3c(-c4ccccc4)c(C)[nH]n3c2=O)c1 | 15 | /
Fc1ccccc1N1CCN(Cc2cn[nH]c2-c2ccc(Cl)cc2)CC1 | 93 | -27
Clc1cc2c(c3ncccc13)OCN(CCC1=CCCCC1)C2 | 0.1* | 11
Cc1oc(C(O)C(O)C(O)CO)cc1C(=O)O (centres undefined) | 79 | -17
Cn1c(C2CC(=O)N(c3cccc4ccccc34)C2)nc2ccccc21 (centres undefined) | 0.4* | 6
Oc1c(CN2CCOCC2)cc(Cl)c2cccnc12 | 1.3* | -3
O=c1[nH][nH]c(=O)c2c(N=Cc3cccc4ccccc34)cccc12 | 79 | -12
N#CCc1c(Cl)cccc1Cl | 74 | -15
CC(C(=O)N1CCN(c2ccccn2)CC1)n1ncn2cccc2c1=O (centres undefined) | 102 | 11
CCCn1c(C)cc(C(=O)Cn2ncc(Cl)c(Cl)c2=O)c1C | 110 | -6
CCN(CC1COc2ccccc2O1)C(=O)Cc1coc2cc3c(cc12)CCC3 (centres undefined) | 123 | 14
Cc1cn(C2CC(O)C(CO)O2)c(=O)[nH]c1=O (centres undefined) | 81 | 16
CO/N=C1\CN(c2nc3c(cc2F)c(=O)c(C(=O)O)cn3C2CC2)CC1CN (centres undefined) | -1.0* | /
Fc1ccc(Nc2nc3nonc3nc2Nc2cccc(C(F)(F)F)c2)cc1 | -1.0* | /
N#Cc1ccc(OCC(O)CNC23CC4CC(CC(C4)C2)C3)cc1 (centres undefined) | 98 | 8
COC(=O)c1sc(S(C)(=O)=O)c(C#N)c1-c1cccs1 | 0.2* | -38
Cc1cc(C)c2c(n1)SCC(=O)N2CC(=O)NC(C)C | 85 | 9
CC(C)n1c(O)c(N=NC(=O)C2CC2)c2ccccc21 | 94 | -14
CCCCN1C(C(=O)c2ccccc2)=C(OC(=O)CC)c2ccccc2S1(=O)=O | 8.2* | /
Cc1ccc(N(c2ccc(C)cc2)c2cccnc2)cc1 | 5.5* | 7
